Records with an inconclusive call do not appear. Activity calls are given as the source filed them. Unless noted, calls come from the whole dose curve; as a rule, active = well fitted curve in the direction sought with a large enough effect in the repeat runs; inconclusive = weak or mixed curves; inactive = no such curve, though single readings can be large; an effect the other way counts as inactive or inconclusive.
How the values were obtained:
[1] = qHTS assay to identify small molecule antagonists of the estrogen related receptor (ERR) signaling pathway from Tox21 library - cell viability counter screen (AID 1224834); note: nearly all actives have a fitted effect of over 30% in size; note: potency is the fitted concentration of half-maximal effect
In short: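 CellTiter-Fluor fluorescence, read after 30 min at 37 C, measures viability of ERR cells. Cells plated at 2,000/well and incubated 6 h before pin-tool compound addition, then exposed 17.5 hours at 37 C.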

[2] = target: Luciferin 4-monooxygenase (Photinus pyralis) (UniProt P08659); experiment: qHTS assay to identify small molecule inhibitors of firefly luciferase (AID 1224835); note: nearly all actives have a fitted effect of over 25% in size
Sequence of Luciferin 4-monooxygenase (Photinus pyralis) (P08659 whole entry, looked up): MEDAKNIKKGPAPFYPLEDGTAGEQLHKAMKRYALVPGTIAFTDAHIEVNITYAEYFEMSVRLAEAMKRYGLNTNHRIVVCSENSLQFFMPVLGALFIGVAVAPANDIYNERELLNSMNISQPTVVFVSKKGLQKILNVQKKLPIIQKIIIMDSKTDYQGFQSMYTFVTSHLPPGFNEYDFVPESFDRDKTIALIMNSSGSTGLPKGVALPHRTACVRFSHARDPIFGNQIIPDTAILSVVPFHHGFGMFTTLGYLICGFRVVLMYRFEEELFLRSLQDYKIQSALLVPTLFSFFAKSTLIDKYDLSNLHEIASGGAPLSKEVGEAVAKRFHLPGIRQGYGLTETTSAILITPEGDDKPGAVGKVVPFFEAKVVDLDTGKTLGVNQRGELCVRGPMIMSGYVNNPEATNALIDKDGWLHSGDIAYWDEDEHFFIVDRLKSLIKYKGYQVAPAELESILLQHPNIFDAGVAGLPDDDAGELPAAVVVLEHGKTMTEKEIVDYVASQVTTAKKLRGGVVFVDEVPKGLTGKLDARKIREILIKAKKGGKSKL
In short: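 Inhibition of purified Photinus luciferase is measured by luminescence. Substrate levels (D-luciferin, ATP) sit at their KM values. Each compound is tested in a concentration series.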

[3] = qHTS assay to identify small molecule agonists of the constitutive androstane receptor (CAR) signaling pathway - cell viability counter screen (AID 1224836); note: nearly all actives have a fitted effect of over 45% in size
In short: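 Double-stable HepG2 hepatoma cells (hCAR plus CYP2B6-2.2kb) are treated for 23 h at 37 C with test compounds in 15-point concentration series. PK11195 at 0.75 uM final is co-added. Cell viability is quantified by CellTiter-Fluor.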

[4] = qHTS assay to identify small molecule antagonists of the constitutive androstane receptor (CAR) signaling pathway - cell viability counter screen (AID 1224837); note: nearly all actives have a fitted effect of over 45% in size
In short: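 Cytotoxicity counter-screen: CellTiter-Fluor fluorescence after 23 h compound exposure (15-point qHTS) in double-stable HepG2-CYP2B6-hCAR cells, with 50 nM CITCO added.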

[5] = target: Nuclear receptor subfamily 1 group I member 3 (Homo sapiens) (UniProt Q14994); experiment: qHTS assay to identify small molecule agonists of the constitutive androstane receptor (CAR) signaling pathway (AID 1224839); note: nearly all actives have a fitted effect of over 15% in size; note: potency is the fitted concentration of half-maximal effect;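 for activation: HepG2 cells stably carrying human CAR and a CYP2B6 luciferase reporter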
Sequence of Nuclear receptor subfamily 1 group I member 3 (Homo sapiens) (Q14994 whole entry, looked up): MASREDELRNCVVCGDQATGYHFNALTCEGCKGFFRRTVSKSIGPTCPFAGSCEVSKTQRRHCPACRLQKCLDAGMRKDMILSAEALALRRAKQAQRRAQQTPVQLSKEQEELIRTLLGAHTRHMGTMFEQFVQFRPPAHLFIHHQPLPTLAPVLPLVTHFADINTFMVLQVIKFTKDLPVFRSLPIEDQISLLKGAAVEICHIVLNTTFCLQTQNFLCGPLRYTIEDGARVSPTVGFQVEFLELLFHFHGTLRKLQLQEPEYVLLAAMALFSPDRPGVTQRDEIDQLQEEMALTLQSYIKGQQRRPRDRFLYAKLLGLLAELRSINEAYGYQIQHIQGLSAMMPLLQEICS
In short: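 Readout: firefly luciferase luminescence via ONE-Glo. System: HepG2 double-stable for hCAR and CYP2B6-2.2kb. Conditions: 15-point compound titration, PK11195 at 0.75 uM final, 24 h incubation.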

[6] = qHTS assay to identify small molecule antagonists of the estrogen related receptor signaling pathway with the pleiotropic PPARgamma coactivator (PGC) from Tox21 10K library - cell viability counter screen (AID 1224840; active = well fitted cell-killing curve with a large enough effect in the repeat runs, not every such curve was filed as active; note: nearly all actives have a fitted effect of over 40% in size)
In short: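 Counter-screen for cytotoxicity: after 17.5 h compound exposure at 37 C, CellTiter-Fluor reagent added to PGC/ERR cells for 30 min and fluorescence read. Cells were seeded at 2,000 per well 6 h before dosing.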

[7] = qHTS assay to identify small molecule antagonists of the estrogen related receptor signaling pathway with the pleiotropic PPARgamma coactivator (PGC) from Tox21 10K library (AID 1224841; call rule not given here; note: actives are mostly falling curves and most rising ones were filed inactive; nearly all actives have a fitted effect of over 50% in size)
In short: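 Luminescence (One-Glo, 30 min at room temperature) after 18 h compound treatment at 37 C of PGC/ERR reporter cells plated at 2,000 cells/well and settled 6 h beforehand.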

[8] = qHTS assay to identify small molecule agonists of the estrogen related receptor signaling pathway with the pleiotropic PPARgamma coactivator (PGC) from Tox21 10K library (AID 1224842); note: nearly all actives have a fitted effect of over 15% in size
In short: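 Luminescence from One-Glo (30 min, room temperature) measured after PGC/ERR cells had 18 h at 37 C with pinned compound (23 nL in DMSO). Cells had been seeded at 2,000 per well and pre-incubated 6 h.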

[9] = target: Thyrotropin receptor (Homo sapiens) (UniProt P16473); experiment: qHTS assay to identify small molecule agonists of the thyroid stimulating hormone receptor (TSHR) signaling pathway (AID 1224843; calls by dose curve; note: nearly all actives have a fitted effect of over 45% in size)
Sequence of Thyrotropin receptor (Homo sapiens) (P16473 whole entry, looked up): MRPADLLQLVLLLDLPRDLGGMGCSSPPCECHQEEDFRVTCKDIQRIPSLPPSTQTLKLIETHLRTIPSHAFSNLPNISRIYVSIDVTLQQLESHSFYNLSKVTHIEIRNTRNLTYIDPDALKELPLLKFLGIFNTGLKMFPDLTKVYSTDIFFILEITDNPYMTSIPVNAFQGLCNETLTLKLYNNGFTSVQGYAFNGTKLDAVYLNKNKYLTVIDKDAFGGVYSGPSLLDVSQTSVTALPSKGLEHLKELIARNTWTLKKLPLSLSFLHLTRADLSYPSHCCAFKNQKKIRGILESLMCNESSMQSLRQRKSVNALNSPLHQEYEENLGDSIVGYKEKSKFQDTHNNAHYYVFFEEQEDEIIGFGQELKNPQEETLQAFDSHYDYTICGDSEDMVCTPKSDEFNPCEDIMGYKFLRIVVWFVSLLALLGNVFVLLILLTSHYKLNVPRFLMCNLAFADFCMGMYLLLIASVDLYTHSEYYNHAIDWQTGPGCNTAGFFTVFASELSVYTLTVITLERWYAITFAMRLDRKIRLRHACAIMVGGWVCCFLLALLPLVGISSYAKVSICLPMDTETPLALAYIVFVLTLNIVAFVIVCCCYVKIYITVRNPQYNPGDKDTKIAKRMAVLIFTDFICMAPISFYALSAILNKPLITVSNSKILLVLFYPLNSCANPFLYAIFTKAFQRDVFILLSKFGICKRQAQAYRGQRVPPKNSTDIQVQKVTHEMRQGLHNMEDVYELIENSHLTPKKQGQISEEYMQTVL
In short: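 A cell-based cAMP HTRF format was run in TSHR-transfected HEK293 cells, 800 per well. Treatment: 30 min, room temperature. Detection: 1 h with labelled cAMP and anti-cAMP cryptate. Concentration-response over 15 points, three replicates.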

[10] = qHTS assay to identify small molecule agonists of the hypoxia (HIF-1) signaling pathway - cell viability counter screen (AID 1224844; calls by dose curve; note: nearly all actives have a fitted effect of over 50% in size; note: potency is the fitted concentration of half-maximal effect)
In short: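 Cytotoxicity measured by CellTiter-Glo ATP luminescence in the wells also read for beta-lactamase signal. Cells were HRE-bla ME-180 (2,000/well, 0.5% dialyzed FBS), exposed to compounds for 17 h at 37C.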

[11] = qHTS assay to identify small molecule agonists of H2AX (AID 1224845; active = well fitted activation curve with a large enough effect in the signal ratio in the repeat runs, not every such curve was filed as active; the % refers to the signal ratio)
In short: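 Phospho-H2AX Ser139 measured by HTRF (ex 320 nm; em 665 and 620 nm) after 24 hr antibody incubation. Compounds, 15 concentrations, 0.76% DMSO, were applied to CHO-K1 cells for 3hr at 37C before lysis.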

[12] = qHTS assay to identify small molecule agonists of the hypoxia (HIF-1) signaling pathway (AID 1224846; active = well fitted activation curve with a large enough effect in the signal ratio in the repeat runs, not every such curve was filed as active; the % refers to the signal ratio)
In short: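 Compounds added to ME-180 cells carrying hypoxia-response-element beta-lactamase reporter (0.5% dialyzed FBS, 5 h preplating), 17 h at 37C; agonist activity detected by CCF4-AM B/G FRET read-out.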

[13] = qHTS assay to identify small molecule agonists of H2AX - cell viability counter screen (AID 1224847; calls by dose curve;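 note: wild-type CHO-K1 cells; top concentration of the series differs between compounds; nearly all actives have a fitted effect of over 30% in size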)
In short: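 For this counter screen, overnight-attached CHO-K1 cells received test compounds (15 concentrations, 0.76% DMSO final); 3 hr later at 37C, CellTiter-Glo reagent was added and luminescence recorded after 30 min at room temperature.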

[14] = qHTS assay to identify small molecule antagonists of the estrogen related receptor (ERR) signaling pathway from Tox21 library (AID 1224848); note: nearly all actives have a fitted effect of over 50% in size
In short: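 ERR cell line, 2,000 cells/well. 6 h settle, then compound (DMSO) added; 18 h at 37 C; ONE-Glo luminescence after 30 min RT.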

[15] = qHTS assay to identify small molecule agonists of the estrogen related receptor (ERR) signaling pathway from Tox21 library (AID 1224849; calls by dose curve; note: nearly all actives have a fitted effect of over 15% in size); details: ERR reporter cell line, ONE-Glo luciferase, 18 h; at 92.4 µM (top of the series) unless noted
In short: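 Luminescent agonist read-out (One-Glo, 30-minute room-temperature incubation) following 18-hour compound treatment at 37 C of the ERR cell line, which had been plated 6 hours before dosing.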

[16] = qHTS RealTime-Glo MT Cell Viability Assay in HepG2 cells - 24 hour (AID 1224867); note: nearly all actives have a fitted effect of over 50% in size
In short: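 Compound treatment began 5 h after plating HepG2 cells (600/well) with NanoLuc luciferase and prosubstrate. Plates stayed at 37 C for 40 h; luminescence was captured at six time points, 0 h through 40 h.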

[17] = qHTS RealTime-Glo MT Cell Viability Assay in HEK293 cells - 32 hour (AID 1224868); note: nearly all actives have a fitted effect of over 50% in size; note: potency is the fitted concentration of half-maximal effect
In short: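 Quantitative high-throughput screen of the Tox21 10K library in HEK293: cells and RealTime-Glo reagents plated together, compound added at 5 h, luminescence monitored through 40 h at 37 C.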

[18] = qHTS RealTime-Glo MT Cell Viability Assay in HepG2 cells - 40 hour (AID 1224870); note: nearly all actives have a fitted effect of over 50% in size
In short: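 Real-time viability: cells seeded at 600 per well together with NanoLuc and cell-permeant prosubstrate, compounds added after 5 h incubation. Luminescence tracked at 0, 8, 16, 24, 32 and 40 h of exposure.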

[19] = A CellTox Green Cytotoxicity Assay to monitor cytotoxicity in HEK293 cells - 0 hour (AID 1224869); note: nearly all actives have a fitted effect of over 50% in size
In short: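 Fluorescence from a DNA-binding dye excluded by viable cells was measured repeatedly in the same HEK293 wells (600 cells/well) during continuous compound exposure at 37 C. Each assay gives one read point: 0, 8, 16, 24, 32 or 40 h.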

[20] = target: Nuclear receptor subfamily 1 group I member 3 (Homo sapiens) (UniProt Q14994); experiment: qHTS assay to identify small molecule antagonists of the constitutive androstane receptor (CAR) signaling pathway (AID 1224838);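 note: HepG2 cells stably expressing hCAR with CYP2B6 luciferase reporter stimulated by CITCO; nearly all actives have a fitted effect of over 40% in size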
In short: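 Antagonism measured as luciferase signal (ONE-Glo, 30 min, room temperature) in CAR-stimulated cells: HepG2-CYP2B6-hCAR double-stable line exposed 24 hr at 37 C to compound in a 15-point series plus 50 nM CITCO.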
% is set by controls: 0 for no effect and ±100 for the full control effect.

CC(=O)Nc1cc([As](=O)(O)O)ccc1O
inactive: Potency [1] | Potency [2] | Potency [3] | Potency [4] | Potency [5] | Potency [6] | Potency [7] | outcome [8] | Potency [9] | Potency [10] | Potency [11] | outcome [12] | Potency [13] | Potency [14] | activity change, positive = activation [15] -16.7% [at 42.5 µM] | Potency [16] | Potency [17] | Potency [18]

CCCCC(=O)Cl
inactive: Potency [1] | Potency [2] | Potency [3] | Potency [4] | Potency [5] | Potency [6] | Potency [7] | outcome [8] | Potency [9] | Potency [10] | Potency [11] | outcome [12] | Potency [13] | Potency [14] | activity change, positive = activation [15] -5.15% | Potency [16] | Potency [17] | Potency [19] | Potency [18]

OC(c1ccc(F)cc1)(c1cncnc1)c1ccccc1Cl (stereo not drawn)
inactive: Potency [1] | Potency [2] | Potency [3] | Potency [4] | Potency [20] | Potency [5] | Potency [10] | Potency [11] | outcome [12] | Potency [13] | Potency [16] | Potency [17] | Potency [19] | Potency [18]

C1CCC(C2CCCCC2)CC1
inactive: Potency [1] | Potency [2] | Potency [3] | Potency [4] | Potency [5] | Potency [6] | Potency [7] | outcome [8] | Potency [11] | Potency [13] | activity change, positive = activation [15] -6.98% | Potency [16] | Potency [18]
active: Potency [10] 21.9 µM

Nc1cc(Cl)ccc1O
active: Potency [1] 33.3 µM | Potency [5] 52.7 µM
inactive: Potency [2] | Potency [3] | Potency [4] | Potency [6] | Potency [9] | Potency [10] | outcome [12] | Potency [13] | Potency [16] | Potency [17] | Potency [19] | Potency [18]

O=[N+]([O-])c1ccc(CBr)cc1
inactive: Potency [1] | Potency [2] | Potency [3] | Potency [4] | Potency [20] | Potency [6] | Potency [9] | Potency [11] | Potency [13] | Potency [16] | Potency [17] | Potency [19] | Potency [18]
active: Potency [10] 24.2 µM

CCN(CC)C(C)C(=O)c1ccccc1 (stereo not drawn)
inactive: Potency [1] | Potency [2] | Potency [3] | Potency [4] | Potency [5] | Potency [6] | Potency [9] | Potency [10] | Potency [11] | outcome [12] | Potency [13] | Potency [16] | Potency [17] | Potency [19] | Potency [18]

NC(=O)O
inactive: Potency [1] | Potency [2] | Potency [3] | Potency [4] | Potency [20] | Potency [6] | Potency [9] | Potency [10] | Potency [11] | outcome [12] | Potency [13] | Potency [14] | activity change, positive = activation [15] -1.74% | Potency [16] | Potency [17] | Potency [19] | Potency [18]

CCCCc1ccc(O)cc1
active: Potency [17] 19.5 µM
inactive: Potency [1] | Potency [2] | Potency [3] | Potency [4] | Potency [20] | Potency [5] | Potency [10] | Potency [11] | outcome [12] | Potency [13] | Potency [16] | Potency [19] | Potency [18]

CCOP(=S)(Oc1cnc(C(C)(C)C)nc1)OC(C)C (stereo not drawn)
inactive: Potency [1] | Potency [2] | Potency [3] | Potency [4] | Potency [20] | Potency [7] | outcome [8] | Potency [10] | outcome [12] | activity change, positive = activation [15] -20.7% | Potency [16] | Potency [17] | Potency [19] | Potency [18]

CCCSC(=O)Cl
inactive: Potency [1] | Potency [2] | Potency [3] | Potency [4] | Potency [5] | Potency [6] | Potency [10] | Potency [11] | outcome [12] | Potency [13] | Potency [16] | Potency [17] | Potency [19] | Potency [18]

CC1(C)COP(Oc2ccccc2)OC1
inactive: Potency [1] | Potency [2] | Potency [3] | Potency [4] | Potency [5] | Potency [6] | Potency [7] | outcome [8] | Potency [9] | Potency [10] | Potency [11] | outcome [12] | Potency [13] | Potency [14] | activity change, positive = activation [15] 6.55% | Potency [16] | Potency [17] | Potency [19] | Potency [18]

COc1cc(OC)nc(Oc2cccc(Oc3nc(OC)cc(OC)n3)c2C(=O)O)n1
inactive: Potency [1] | Potency [2] | Potency [3] | Potency [4] | Potency [20] | Potency [5] | Potency [10] | Potency [11] | outcome [12] | Potency [16] | Potency [17] | Potency [19]

From PubChem BioAssay (Tox21)
